From PubChem BioAssay AID2013 (Sanford-Burnham Center for Chemical Genomics, 2009)
“And” between values parts separate entries of the source, which are not always exact repeats. Identical values can stand only once. Screen size: about 290,000 compounds; about 370 (0.13%) were called active.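 Rule for the calls: active = spots per cell inhibited over 60%, with over 100 cells counted and total cytoplasm intensity under 500,000; inconclusive = wells with under 100 cells, flagged as likely toxic; inactive = the rest.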 For the sample, actives were picked, then their nearest neighbours and some compounds at random. Results with a measured potency or affinity are listed apart. Some compounds were tested as several samples or in several runs, with calls that do not always agree.

biological target: G-protein coupled receptor 55 (Homo sapiens) (UniProt Q9Y2T6); experiment: GPR55 antagonists blocking LPI-driven arrestin recruitment, primary screen, imaging, U2OS, beta-arrestin-GFP, LPI agonist (AID 2013); conditions: U2OS GPR55 beta-arrestin-GFP translocation imaging, LPI antagonism; at 10 µM; stronger effect = higher value;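 note: U2OS cells stably carrying GPR55 and arrestin-GFP stimulated by 5 µM LPI near EC80; imaged beta-arrestin-GFP aggregate spots per cell after agonist stimulation; plate controls were LPI-stimulated DMSO wells for no effect and DMSO wells without LPI for full effect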
Sequence (Q9Y2T6 whole entry, looked up): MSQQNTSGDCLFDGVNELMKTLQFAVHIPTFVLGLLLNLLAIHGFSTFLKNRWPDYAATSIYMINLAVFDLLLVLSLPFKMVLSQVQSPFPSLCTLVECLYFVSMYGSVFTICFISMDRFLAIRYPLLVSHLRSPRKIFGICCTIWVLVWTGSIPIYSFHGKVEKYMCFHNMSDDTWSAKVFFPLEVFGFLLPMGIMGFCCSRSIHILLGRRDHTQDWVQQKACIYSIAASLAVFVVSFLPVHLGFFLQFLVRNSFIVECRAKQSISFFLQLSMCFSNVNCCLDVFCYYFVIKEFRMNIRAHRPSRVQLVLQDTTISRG

inhibition, 6.9% (inactive) and 99.2% (active):
N[C@@H](Cc1cc(I)c(Oc2ccc(O)c(I)c2)c(I)c1)C(=O)O

inhibition, inactive:
CN1C(=O)[C@H]2[C@@H](/C=C/c3ccccc3)N3C(=O)CN(CC4CC4)C(=O)[C@@]3(C)[C@H]2C1=O 7.6%
Cc1cccc(OCC(=O)N2CCOCC2)c1 15.3%
Cc1cc(C(=O)NCC(=O)O)c(C)o1 2.3%
O=C1/C(=C/c2ccccc2)SC(=S)N1C1CCS(=O)(=O)C1 (stereo unspecified) 9.4%
Clc1ccccc1OCCn1ccnc1 1.9%
COc1ccc(NC(=O)CN(C)C(=O)C(C)Sc2ccccc2)cc1 (stereo unspecified) 8.3%
COc1ccc(N2C(=O)CSC23C(=O)N2c4c(cccc43)C(C)=CC2(C)C)cc1 (stereo unspecified) -6.8%
N#Cc1c(N)nc2c(c1-c1ccccc1)CCCC2 14.6%
CCCS(=O)(=O)N1CCCC(C(=O)Oc2ccc(C)c(C)c2)C1 (stereo unspecified) -6.5%
Cc1ccc(NC2=C/C(=N/S(=O)(=O)c3cccs3)c3ccccc3C2=O)cc1 16%
COc1ccc2cc(C(=O)CS(=O)(=O)c3ccccc3)c(=O)oc2c1 -4.7%
N=c1c2c3c(sc2ncn1CCN1CCOCC1)CCCC3 18.2%
CC(/C=C/c1ccccc1)=N/NC(=O)C(O)c1ccccc1 (stereo unspecified) 0.5%
O=C(O)COc1ccccc1/C=C1\SC(=Nc2ccc(F)cc2)N(c2ccc(F)cc2)C1=O 12.7%
O=C(CCc1ccccc1Cl)NC1CCCN(c2ccc(C(F)(F)F)cn2)C1 (stereo unspecified) 5%
CCOC(=O)c1c(C)[nH]c(C)c1S(=O)(=O)N(C)CC(=O)Nc1cccc(F)c1 8%
Cc1cccc2c1CC(C)(C)NC2=C(C#N)C#N 5%
COC(=O)C1=C(C)N(Cc2ccccc2)C(=S)N[C@H]1c1cccc(F)c1 18.7%
COc1ccc(C(=O)NCC(=O)N2CCC3(CC2)NCCc2[nH]cnc23)cc1 -11.2%
COCCN(CCOC)C(=S)Nc1ccccc1 12.7%
O=C(NCc1ccccn1)c1ccc2nc(C3CCCCC3)oc2c1 -4.5%
COc1cccc(NC(=O)C(=O)N/N=C/c2ccc3c(c2)OCO3)c1 14.8%
Cc1ccc(Cn2cc(SCC(=O)Nc3nccs3)c3ccccc32)cc1 2.5%
COc1ccc(/C=N/NC(=O)c2cc(C34CC5CC(CC(C5)C3)C4)[nH]n2)cc1O 49.4%
CC1CN(C(=O)COC(=O)c2ccc(O)cc2)CC(C)O1 (stereo unspecified) 6.6%
COc1ccc(/C=C2\SC(N)=NC2=O)cc1 -7%
O=C(N1CCN(c2ccc(F)cc2)CC1)C12CC3CC(CC(C3)C1)C2 1.6%
CCCCC1(CC(=O)OCC)C(=O)N(c2ccccc2)N(c2ccccc2)C1=O 17.5%
CCCNC(=O)c1ccc(C2SCC(=O)N2Cc2ccccc2)cc1 (stereo unspecified) 0%
c1ccc(-c2noc(CSc3nnc(Cc4cccs4)n3-c3ccccc3)n2)cc1 0.4%
COc1cc2c(cc1OC)-c1nc3ccccc3c(=O)n1C(C)(C)C2 4.8%
CC(NC(=O)CCc1nnc(CCCc2ccccc2)o1)c1ccccc1 (stereo unspecified) -2.7%
N#C/C(=C\c1ccc(N2CCOCC2)o1)C(=O)Nc1ccc(O)cc1 -2.9%
Cc1cc2c3c(c1)C1(SCC(=O)N1c1ccc(F)cc1)C(=O)N3C(C)(C)CC2C (stereo unspecified) 26.5%
Cc1ccc(C)c(N2CCN(C(=O)Cn3ncc4c([nH]c5ccc(C)cc54)c3=O)CC2)c1 0.4%
Cc1ccc(N2C(=O)C3CCCN3C2=S)cc1C (stereo unspecified) 3.3%
NC(=O)CSc1n[nH]c(-c2ccco2)n1 8.2%
C#CCN1C(=O)S/C(=C\c2ccc(-c3ccc(Cl)c(C(=O)O)c3)o2)C1=O -15.9%
COc1ccc(CCNC(=O)[C@H](C)NC(=O)[C@@H]2CSC3c4ccccc4C(=O)N32)cc1 (stereo partly specified) 9.5%
CCOc1ccccc1CNS(=O)(=O)c1ccc(-c2cnc(C3CC3)o2)cc1 99.5%
CCOc1ccc(Cl)cc1S(=O)(=O)N1CCC(C(=O)NCC2CCCO2)CC1 (stereo unspecified) -1.1%
CC(=O)Nc1ccc(C(=O)OCC(=O)Nc2ccccc2Sc2ccccc2)cc1 16.2%
CC(=O)N(c1ccccc1)C1CC(C)N(C(=O)c2ccccc2)c2ccccc21 (stereo unspecified) 13.6%
Cc1nc2ccc(S(=O)(=O)NC(C(=O)Nc3nccs3)C(C)C)cc2s1 (stereo unspecified) 17.8%
CC1(C)CC(=O)C(CC(=O)Nc2ccc(S(N)(=O)=O)cc2)=C(O)C1 2.1%
CC1(C)CC(=O)C2=C(C1)N(c1cccc(O)c1)C1=C(C2)C(=O)CC(C)(C)C1 28.2%
Cc1nn(C(C)(C)C)c(OC(=O)c2ccco2)c1Sc1ccccc1 7%
Oc1ccc(Nc2nc(-c3ccccc3F)nc3ccccc23)cc1 7.7%
CCOC(=O)CCNC(=O)N1CCCC(N(C)CCc2ccc(OC)c(OC)c2)C1 (stereo unspecified) 6.3%
O=C(CN(c1ccc(Cl)cc1)S(=O)(=O)c1ccc(Cl)c([N+](=O)[O-])c1)NCCc1ccccc1 5.1%
O=C(O)/C=C/c1cccnc1 10.5%
O=C(Cn1c(=O)c2cccn2c2cccnc21)N1CCN(c2ccc(Cl)cc2)CC1 -2.4%
Clc1ncnc2c1oc1ccccc12 26.5%
CC1(c2cc([N+](=O)[O-])cc([N+](=O)[O-])c2)CC(C)(C)N(C(=O)c2ccccc2)c2ccccc21 (stereo unspecified) -0.2%
O=C(O)CN=C(NS(=O)(=O)c1ccccc1)c1ccccc1 3.6%
Cc1cc(C2(c3ccc(O)c(C)c3)C(=O)Nc3ccccc32)ccc1O 5%
Cc1cc(C)cc(NC2=C(N)C(=O)c3ccccc3C2=O)c1 6.8%
CN(CC(=O)Nc1cccc(F)c1)CC(=O)Nc1ccccc1Oc1ccccc1 2.5%
Cc1ccc(-c2csc3ncnc(SCc4ccc(C(=O)O)cc4)c23)cc1 10%
Cc1ccc(CNC(=O)C(NS(=O)(=O)c2ccc3nc(C)sc3c2)C(C)C)cc1 (stereo unspecified) 3.8%
Cc1ccc(C(C)C)c(OCC(O)CN2CCc3ccccc3C2)c1 (stereo unspecified) 2.1%
O=C1NC(=O)N(Cc2ccccc2F)C1=O -13.9%
CNC(=S)N(CCc1c(C)[nH]c2ccc(C)cc12)Cc1cccs1 -0.9%
CCOC(=O)C1=NN(N=O)C2(CC(=O)N(c3cc(C)cc(C)c3)C2=O)C1 (stereo unspecified) 8.8%
CN1CCN(c2nc(C(N)=O)cc(-c3ccccc3)n2)CC1 -5.1%
Oc1ccccc1/C=N/n1cnnc1 -8.4%
COc1ccc(-c2nc(-c3cccc(C)c3)nc(Cl)c2C#N)cc1 5.9%
CCOC(=O)c1c(NC(=O)C2=C(C)NC(=S)NC2c2ccc(F)cc2F)sc(C)c1C (stereo unspecified) 10%
CN1CCN(CCCNC(=O)c2ccc(/C=C3\Sc4ccccc4N(Cc4ccc(F)cc4)C3=O)cc2)CC1 6.1%
OCC[C@@H]1C[C@H](O)[C@@H](O)[C@]2(Cc3ccccc3O2)O1 -2.3%
CC(=NCCc1ccccc1)C1=C(O)COC1=O 13.7%
CN1/C(=C\C(=O)CSc2nncn2C)C(C)(C)c2ccccc21 -7.6%
Cc1ccc(NC(=O)c2ccccc2OCC(=O)c2ccccc2)cc1 -5.2%
CCCCNC(=O)CN1C(=O)C(CC)Oc2ccc(Cl)cc21 (stereo unspecified) 2.3%
COc1ccc(-c2c(-c3ccc(O)cc3O)n[nH]c2C)cc1OC 7%
COc1ccccc1-n1c(SCC(=O)Nc2cccc(C)c2)nc2c(c1=O)SCC2 0.7%
CCOc1ccc(Cl)cc1CSc1n[nH]c(C)n1 -12.3%
COc1ccc(-c2cn[nH]c2-c2ccc(OCC(=O)NN)cc2O)cc1OC -2.6%
COc1cccc(C(=O)Nc2cc(C(=O)NCc3ccc(C)cc3)ccc2N2CCC3(CC2)CC(c2ccccc2)=NO3)c1 10.8%
CCCCn1c(N)c(-c2nc3ccccc3o2)c2c([N+](=O)[O-])nn(CC)c(=O)c21 4.8%
CCOC(=O)c1cn(CC2CC2)c2cc(F)c(F)cc2c1=O -1.8%
Cc1ccc2c(c1)C1(C(=O)N2C)N2CC3(C)CN1CC(C)(C2)C3=O (stereo unspecified) -15.5%
CC(C)CC(=O)Nc1ccccc1Oc1ccccc1 -0.5%
Cc1nc2ccccc2n1CC(O)Cn1c(C(F)(F)F)nc2ccccc21 (stereo unspecified) 6.6%
CCCNC(=O)NC(=O)CSc1nncs1 1.8%
COc1ccc(C(C(=O)NCCC(C)C)N(CCCO)C(=O)c2snc(C(N)=O)c2N)cc1OC (stereo unspecified) 5%
Cc1cc(C)c(C)c(OCCN2CC(C)OC(C)C2)c1 (stereo unspecified) -23.1%
CNC(=S)NN(c1ccccc1)c1ccccc1 5.4%
CCN(CC)c1ccc(NC(=O)Cn2c(C(C)NC(=O)c3ccc(C)cc3)nc3ccccc32)cc1 (stereo unspecified) 1.1%
CC1CC(C)CN(C(=O)C(C)N(C)CC(=O)Nc2ccc(Cl)cc2)C1 (stereo unspecified) 12.3%

inhibition, active:
COc1cccc(C(c2nnnn2Cc2ccco2)N2CCN(c3cccc(C)c3C)CC2)c1OC (stereo unspecified) 99.7%
O=C(NC12CC3CC(CC(C3)C1)C2)c1ccc(-c2ccc(Br)cc2)o1 63.8%
O=C(Nc1nc(-c2ccc(Cl)cc2Cl)cs1)c1ccc(OCC2CCCO2)cc1 (stereo unspecified) 96%
O=S1(=O)CC=C(CSC(=S)NC2CCS(=O)(=O)C2)C1 (stereo unspecified) 71.8%
O=C(c1ccco1)N(CCCN1CCOCC1)c1nc(-c2ccc(Cl)cc2)cs1 69.4%
